Pol kappa inh-1: qHTS for Inhibitors of Polymerase Kappa; actives 0.53% (n = 400,000); Potency, µM (series often up to 107 µM), actives largely listed as inhibitors; purified Pol kappa, fluorescent DNA synthesis assay, 10 min; AID 588579, 2011
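Fluorescent qHTS in 1536-well format: enzyme (10 nM) and compound sat 15 min at room temperature before 50 nM substrate (final) was added. Signal taken at 0 and 10 min; no-enzyme buffer wells were negative controls.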
PGK inhibitor: qHTS Assay to Find Inhibitors of Phosphoglycerate Kinase. Potency, µM (series often up to 57.5 µM), most hits filed as inhibitors. actives 0.043% (n = 380,000). PGK/GAPDH coupled, Kinase-Glo luminescence, 60 min. Phosphoglycerate kinase, glycosomal (Trypanosoma brucei brucei), P07378; also: nearly all actives have a fitted effect of over 60% in size
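Luminescent ATP detection (Kinase-Glo Plus) follows a 60-minute room-temperature incubation, with wells lacking PGK as controls. Buffer: 100 mM TEA (pH 7.6), 5 mM MgCl2, 0.01% Tween-20. Coupling enzyme GAPDH (100 nM final) supplies unstable 1,3-BPG in-well.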
Pol iota inh: qHTS for Inhibitors of Polymerase Iota | Pol iota fluorescent replication assay, 10 min | DNA polymerase iota (Homo sapiens), Q9UNA4 | Potency, µM (highest dose often 115 µM), usual class: inhibitors | actives 1% (n = 390,000)
Target sequence (Q9UNA4 whole entry, looked up): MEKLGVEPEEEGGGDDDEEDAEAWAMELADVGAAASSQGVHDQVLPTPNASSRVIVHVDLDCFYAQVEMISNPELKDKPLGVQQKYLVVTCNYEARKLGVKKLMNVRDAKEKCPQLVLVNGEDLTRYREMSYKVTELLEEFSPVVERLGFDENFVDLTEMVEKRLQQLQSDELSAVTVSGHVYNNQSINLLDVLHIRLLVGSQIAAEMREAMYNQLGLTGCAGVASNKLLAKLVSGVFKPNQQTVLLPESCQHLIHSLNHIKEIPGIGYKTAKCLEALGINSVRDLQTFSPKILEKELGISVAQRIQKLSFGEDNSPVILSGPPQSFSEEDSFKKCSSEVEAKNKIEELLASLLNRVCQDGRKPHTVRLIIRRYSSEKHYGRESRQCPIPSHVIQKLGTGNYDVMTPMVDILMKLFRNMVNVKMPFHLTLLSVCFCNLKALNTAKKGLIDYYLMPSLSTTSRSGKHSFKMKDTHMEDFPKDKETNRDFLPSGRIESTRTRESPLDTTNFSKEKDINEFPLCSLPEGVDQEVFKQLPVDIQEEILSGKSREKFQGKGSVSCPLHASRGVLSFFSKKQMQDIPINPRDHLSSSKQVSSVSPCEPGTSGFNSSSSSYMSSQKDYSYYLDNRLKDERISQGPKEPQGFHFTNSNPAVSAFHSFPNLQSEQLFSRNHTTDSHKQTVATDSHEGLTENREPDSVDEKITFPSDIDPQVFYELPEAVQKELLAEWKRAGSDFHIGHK
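Pol iota at 10 nM preincubated 15 min with compounds at room temperature; reaction started with fluorescent substrate, 50 nM final. Fluorescence read kinetically at 0 and 10 min; buffer-only wells as negative control.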
Pol beta inh: qHTS Assay for Inhibitors of DNA Polymerase Beta; P06746; Pol beta primer extension/strand displacement, fluorescence kinetic; Potency, µM (top dose mostly 114 µM), actives largely listed as inhibitors; actives 1.3% (n = 340,000); AID 485314, 2010
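Preincubation: enzyme (10 nM) with compound, 15 min, RT. Reaction: substrate added to 50 nM final. Reads: 0 and 10 min. Analysis: normalized, Hill fit.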
FEN1 inh-1: qHTS Assay for the Inhibitors of Human Flap endonuclease 1 (FEN1). Potency, µM (titrated, usually from 114 µM), most hits filed as inhibitors. actives 0.35% (n = 390,000). Recombinant FEN1 flap cleavage, fluorescence, 15 min; also: nearly all actives have a fitted effect of over 65% in size
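Quantitative HTS format: each compound was titrated, incubated with 10 nM nuclease for 15 min at room temperature, then challenged with flap substrate at 50 nM final. Signal change over 15 min gave concentration–effect curves.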
Pol eta inh-1: qHTS for Inhibitors of Polymerase Eta; DNA polymerase eta (Homo sapiens), Q9Y253; recombinant Pol eta, fluorescent DNA replication assay; Potency, µM (highest dose often 114 µM), actives largely listed as inhibitors; actives 1.2% (n = 390,000)
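Fluorescent replication assay: 50 nM final substrate added after a 15 min room-temperature compound preincubation with 10 nM enzyme. Signal taken at 0 min and again at 10 min.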
TbPGK inh: qHTS for inhibitors of Phosphogylcerate Kinase: Hit Validation Screen; shares compounds with Pol kappa inh-1; TbPGK coupled GAPDH assay, Kinase-Glo luminescence; Potency, µM (highest dose often 57.5 µM), hits mostly inhibitors; actives 79% (n = 500); also: nearly all actives have a fitted effect of over 65% in size
Pol iota confirm: qHTS for Inhibitors of Polymerase Iota: Confirmatory Assay for Cherry-picked Compounds | shares compounds with Pol kappa inh-1 | Pol iota primer extension, TAMRA/BHQ fluorescence | Potency, µM, actives largely listed as inhibitors | actives 77% (n = 1,500) | AID 720496, 2013
GALK confirm: Confirmation Assay for Inhibitors of Human Galactokinase (GALK); shares compounds with Pol eta inh-1; purified GALK, Kinase-Glo ATP depletion luminescence; Potency, µM (doses to about 115 µM), usual class: inhibitors; actives 70% (n = 150)
Redox cycling: Confirmatory Assay for Inhibitors of Human Galactokinase (GALK): Phenol-HRP redox assay counterscreen. shares compounds with Pol eta inh-1. Phenol red-HRP H2O2 redox cycling, absorbance 600 nm. Potency, µM (series often up to 115 µM), most hits filed as inhibitors. actives 40% (n = 150). AID 2035, 2009
HEK293 tox: Secondary Assay for Inhibitors of Human Galactokinase (GALK): HEK-293 Cell Viability Assay; shares compounds with Pol eta inh-1; HEK-293 viability, ATP luminescence (CellTiter-Glo), 24/48 h; Potency, µM (doses to about 46.1 µM), most hits filed as inhibitors; actives 10% (n = 170)
Pol kappa inh-2: qHTS for Inhibitors of Polymerase Kappa: Confirmatory Assay for Cherry-picked Compounds | shares compounds with Pol eta inh-1 | purified Pol-kappa, fluorescent strand-displacement substrate | Potency, µM, usual class: inhibitors | actives 76% (n = 920)
Pol eta inh-2: qHTS for Inhibitors of Polymerase Eta: Confirmatory Assay for Cherry-picked Compounds; shares compounds with Pol eta inh-1; Pol eta primer extension, TAMRA/BHQ fluorescence, 10 min; Potency, µM, hits mostly inhibitors; actives 64% (n = 2,600)
FEN1 inh-2: qHTS Assay for the Inhibitors of FEN1: Confirmatory Assay for Cherry-picked Compounds | shares compounds with FEN1 inh-1 | FEN1 flap cleavage, TAMRA/BHQ2 fluorogenic DNA substrate | Potency, µM, hits mostly inhibitors | actives 79% (n = 880) | AID 720498, 2013; also: nearly all actives have a fitted effect of over 60% in size
Each line names hits and unclear results; the compound was inactive in the other large screens (follow-up assays come after a bar, where shown). An excerpt weighted towards active compounds, which were near 2.4% of everything screened. Calls follow the shape of the dose curve; as a rule, active = well fitted curve in the direction sought with a large enough effect; inconclusive = small, poorly fitted or top-dose-only effect, or another doubt; inactive = no such curve, though single readings can be large; an effect the other way counts as inactive or inconclusive.

O=C(O)c1ccc(S(=O)(=O)/N=C2\C=C(Nc3ccccc3F)C(=O)c3ccccc32)cc1	Pol kappa inh-1 inconclusive, PGK inhibitor inconclusive, Pol iota inh 1.1µM, Pol beta inh 45µM, FEN1 inh-1 45µM, Pol eta inh-1 8.9µM | Pol iota confirm 21 | GALK confirm 7.5µM | Redox cycling 4.2µM | HEK293 tox 13µM | Pol eta inh-2 21 | FEN1 inh-2 inconclusive
CN(C)c1ccc(/C=C/c2cc(Cl)nc3ccccc23)cc1	none (no result: PGK inhibitor, Pol beta inh, Pol eta inh-1)
Cc1cc(C)c(C(=O)COC(=O)Cn2cnnn2)cc1C	none
COc1cc(/C=C2\SC(=O)N(CC(=O)Nc3ccc(C)cc3)C2=O)cc(Cl)c1OCC(=O)O	Pol kappa inh-1 inconclusive, PGK inhibitor inconclusive, Pol iota inh 20µM, Pol beta inh 50µM, FEN1 inh-1 inconclusive, Pol eta inh-1 inconclusive | TbPGK inh 5.8µM | Pol iota confirm 4.2 | Pol eta inh-2 inconclusive | FEN1 inh-2 67
O=C(CSc1nncs1)NC(=O)NCc1ccco1	Pol iota inh inconclusive, Pol beta inh inconclusive
CC(=O)NC1C(O)O[C@H](C(=O)O)[C@@H](O)[C@@H]1O (stereo partly specified)	none (no result: PGK inhibitor, Pol iota inh, Pol beta inh, FEN1 inh-1, Pol eta inh-1)
O=C(CSc1nc2scc(-c3ccco3)c2c(=O)n1-c1ccccc1)N1CCOCC1	none
N#C/C(=C\c1ccc(O)c(O)c1)C(=O)Nc1cccc2ncccc12	Pol kappa inh-1 3.98µM, PGK inhibitor inconclusive, Pol iota inh 3.16µM, Pol beta inh 0.794µM, FEN1 inh-1 44.7µM, Pol eta inh-1 2.82µM | Pol iota confirm 6.7 | Pol eta inh-2 3.79 | FEN1 inh-2 inconclusive

Compound activity: PubChem, National Center for Advancing Translational Sciences (NCATS)
